The text below walks through data of the antibiotic and cytotoxicity screens of Wong et al. (2023).

About 3,300 (8.5%) of roughly 39,000 compounds were called active. For the sample, actives were picked, then their nearest neighbours and some compounds at random.

In this assay the test system is HepG2. Briefly: cytotoxicity call (relative viability < 0.9). The settings on record: 10 µM.
Regarding `Cc1noc(C)c1NC(=O)Nc1cccc2c1O[C@H](CN(C)Cc1ccc(C(F)(F)F)cc1)[C@@H](C)CN([C@H](C)CO)C2=O`, the cytotoxicity call is “inactive”.

Turning to `C[C@H]1CN([C@@H](C)CO)C(=O)c2cc(NC(=O)CCCCCC(=O)Nc3ccccc3N)ccc2O[C@@H]1CN(C)C(=O)Nc1ccc(F)cc1`, the cytotoxicity call is “inactive”.

Regarding `Cc1ccccc1NC(=N)N=C(N)N`, the cytotoxicity call is “active”.

On to `COc1ccc(NC(=O)Nc2ccc3c(c2)C(=O)N([C@H](C)CO)C[C@H](C)[C@@H](CN(C)S(C)(=O)=O)O3)cc1`, for which the cytotoxicity call is “inactive”.

On to `COc1ccc(NC(=O)N(C)C[C@H]2OCCCC[C@H](C)Oc3ccc(NS(=O)(=O)c4cccs4)cc3C(=O)N([C@H](C)CO)C[C@@H]2C)cc1`, for which the cytotoxicity call was “inactive”.

For the molecule `CO[C@H]1CN(C)C(=O)c2cc(NC(=O)C3CC3)ccc2OC[C@H](C)N(C(=O)CN2CCOCC2)C[C@H]1C`, the cytotoxicity call was “inactive”.

Take `O=C(NCCCn1ccnc1)C(=O)NC[C@H]1OCCN1S(=O)(=O)c1ccc(F)cc1`: the cytotoxicity call is “inactive”.

Take `C[C@H](CO)N1C[C@H](C)[C@@H](CN(C)C(=O)Nc2ccc3c(c2)OCO3)OCCCC[C@H](C)Oc2ccc(NS(=O)(=O)c3ccc(F)cc3)cc2C1=O`: the cytotoxicity call was “inactive”.

Turning to `O=C(NCCC1=CCCCC1)c1sc2ccccc2c1Cl`, the cytotoxicity call is “inactive”.

For `C[C@H]1CCCn2nncc2COCCNC1=O`, the cytotoxicity call was “inactive”.

Turning to `O=C(N[C@@H](c1ccccc1)c1ccc2ccccc2n1)C1CCN(CCOc2ccc(Cl)cc2)CC1`, the cytotoxicity call was “inactive”.

For the molecule `O=C(C[C@H]1CC[C@@H]2[C@H](COC[C@@H](O)CN2C(=O)Nc2ccc(F)cc2)O1)NCCCN1CCOCC1`, the cytotoxicity call was “inactive”.

Regarding `C[C@H](CO)N1C[C@H](C)[C@H](CN(C)S(=O)(=O)c2ccccc2)Oc2cc(C#Cc3ccncc3)ccc2S1(=O)=O`, the cytotoxicity call is “active”.

For `C[C@H](CO)N1C[C@H](C)[C@H](CN(C)Cc2ccc(Cl)c(Cl)c2)OCCCC[C@H](C)Oc2ccc(NC(=O)NC3CCCCC3)cc2C1=O`, the cytotoxicity call is “active”.

On to `NCCCC[C@H](NC(=O)[C@@H]1CCCN1C(=O)[C@@H]1CSSC[C@H](N)C(=O)N[C@@H](Cc2ccc(O)cc2)C(=O)N[C@@H](Cc2ccccc2)C(=O)N[C@@H](CCC(N)=O)C(=O)N[C@@H](CC(N)=O)C(=O)N1)C(=O)NCC(N)=O`, for which the cytotoxicity call is “inactive”.

On to `C[C@@H]1CN([C@@H](C)CO)C(=O)Cc2cc(NC(=O)Cn3cnnn3)ccc2O[C@@H]1CN(C)C(=O)Nc1ccc(F)cc1`, for which the cytotoxicity call was “inactive”.

Regarding `COC(=O)[C@H](Cc1ccccc1)N1CC2=C[C@@H](C3CC3)n3c(=O)n(C)c(=O)n3[C@H]2[C@@H]1[C@@H](O)CCn1cc(COc2ccccc2/C=C(C)/C=C/C(=O)NO)nn1`, the cytotoxicity call is “inactive”.

On to `C[C@@H]1CN([C@@H](C)CO)C(=O)c2cc(NC(=O)c3ccncc3)ccc2O[C@@H]1CN(C)Cc1ccncc1`, for which the cytotoxicity call is “inactive”.

Regarding `COc1ccc(NC(=O)N(C)C[C@@H]2Oc3ccc(NC(=O)CCCCCC(=O)Nc4ccccc4N)cc3C(=O)N([C@H](C)CO)C[C@@H]2C)cc1`, the cytotoxicity call is “active”.

Regarding `C[C@@H]1CN([C@@H](C)CO)C(=O)c2cccc(NS(=O)(=O)c3ccc(F)cc3)c2O[C@H]1CN(C)Cc1ccc(Cl)c(Cl)c1`, the cytotoxicity call is “inactive”.

In the case of `C[C@@H]1CN([C@H](C)CO)C(=O)c2cc(NC(=O)Nc3ccc(F)cc3)ccc2O[C@@H](C)CCCCO[C@@H]1CN(C)Cc1ccccc1`, the cytotoxicity call was “inactive”.

In the case of `Cc1noc(C)c1S(=O)(=O)Nc1ccc2c(c1)C(=O)N([C@@H](C)CO)C[C@@H](C)[C@H](CN(C)S(=O)(=O)c1ccc(Cl)cc1)O2`, the cytotoxicity call was “inactive”.

In the case of `COC1C(O)CC(=O)OC(C)CC=CC=CC(O)C(C)CC(CC=O)C1OC1OC(C)C(OC2CC(C)(O)C(OC(=O)CC(C)C)C(C)O2)C(N(C)C)C1O` (stereo not drawn) [KITASAMYCINS [A1 shown] ], the cytotoxicity call is “inactive”.

In the case of `C[C@@H]1CN([C@@H](C)CO)C(=O)c2cc(NC(=O)CCC(F)(F)F)ccc2O[C@H]1CN(C)Cc1ccc(Oc2ccccc2)cc1`, the cytotoxicity call was “inactive”.

With `C[C@H](CO)N1C[C@H](C)[C@@H](CN(C)C(=O)Nc2ccc(C(F)(F)F)cc2)Oc2c(NC(=O)Nc3cccc4ccccc34)cccc2C1=O`, the cytotoxicity call is “active”.

In the case of `C[C@@H]1CN([C@H](C)CO)C(=O)c2cc(NS(C)(=O)=O)ccc2O[C@@H](C)CCCCO[C@@H]1CN(C)C(=O)c1ccncc1`, the cytotoxicity call was “inactive”.

With `C[C@@H]1CCCCO[C@H](CN(C)S(=O)(=O)c2ccc(F)cc2)[C@@H](C)CN([C@H](C)CO)C(=O)c2cc(NC(=O)NC3CCCCC3)ccc2O1`, the cytotoxicity call is “active”.

As for `Cc1noc(C)c1S(=O)(=O)N(C)C[C@@H]1OCCCC[C@H](C)Oc2ccc(NS(=O)(=O)c3cn(C)cn3)cc2C(=O)N([C@@H](C)CO)C[C@H]1C`, the cytotoxicity call was “inactive”.

In the case of `C[C@@H]1CN([C@@H](C)CO)C(=O)c2cccc(NC(=O)Nc3ccc(C(F)(F)F)cc3)c2O[C@@H]1CN(C)Cc1ccc(Oc2ccccc2)cc1`, the cytotoxicity call was “active”.

Take `CC#CCn1c(N2CCC[C@@H](N)C2)nc2c1c(=O)n(Cc1nc(C)c3ccccc3n1)c(=O)n2C`: the cytotoxicity call was “active”.

Take `Cc1ccc(S(=O)(=O)Nc2ccc3c(c2)C(=O)N([C@H](C)CO)C[C@@H](C)[C@H](CN(C)C(=O)Nc2ccc(F)cc2)OCCCC[C@H](C)O3)cc1`: the cytotoxicity call is “active”.

Regarding `Cn1cnc(S(=O)(=O)N2C[C@H](O)COC[C@H]3O[C@H](CC(=O)NCc4ccc(F)cc4)CC[C@@H]32)c1`, the cytotoxicity call is “inactive”.

In the case of `C[C@@H]1CCCCO[C@@H](CN(C)Cc2ccncc2)[C@H](C)CN([C@@H](C)CO)C(=O)c2cc(NC(=O)Nc3ccc(C(F)(F)F)cc3)ccc2O1`, the cytotoxicity call was “inactive”.

As to `C[C@H](CO)N1C[C@H](C)[C@@H](CN(C)S(=O)(=O)c2ccc(Cl)cc2)Oc2ccc(NC(=O)CCN3CCOCC3)cc2CC1=O`, the cytotoxicity call was “inactive”.

With `COc1ccc2c3c(n(c2c1)C)[C@@H](CO)N(C[C@]13CCN(CC1)Cc1ccncc1)C(=O)CN1CCOCC1`, the cytotoxicity call is “inactive”.

`C[C@@H]1CN([C@@H](C)CO)C(=O)c2cc(C#Cc3ccc(F)cc3)cnc2O[C@H]1CN(C)Cc1ccccn1`: the cytotoxicity call is “inactive”.

For `NCC(=O)OCc1ccccc1`, the cytotoxicity call is “inactive”.

As to `O=C(OCC(O)CO)c1ccccc1Nc1ccnc2cc(Cl)ccc12` (stereo not drawn), the cytotoxicity call was “inactive”.

As to `O=C1CN(S(=O)(=O)Cc2ccccc2)C[C@@H]2[C@H](c3ccc(C#Cc4ccc(F)cc4)cc3)[C@H](CO)N12`, the cytotoxicity call is “inactive”.

On to `Cc1cc(C)c(-c2ccc(NC(=O)[C@H](Cc3ccc(C(=O)NCCS(=O)(=O)O)cc3)c3ccc(-c4ccc(C(C)(C)C)cc4)cc3)cc2)c(C)c1`, for which the cytotoxicity call was “active”.

`N[C@H](C(=O)O)c1cc(O)cc(O)c1`: the cytotoxicity call is “inactive”.

With `C[C@@H]1CN([C@@H](C)CO)S(=O)(=O)c2ccc(C#Cc3ccncc3)cc2O[C@@H]1CN(C)C(=O)c1ccncc1`, the cytotoxicity call is “inactive”.

For `COc1ccc(CN2C[C@@H](C)[C@H](OC)CN(C)C(=O)c3ccc(NC(=O)c4nc5ccccc5s4)cc3OC[C@@H]2C)cc1`, the cytotoxicity call was “inactive”.

Regarding `CO[C@@H](CN(C)S(=O)(=O)c1cccc(Cl)c1)[C@H](C)CN([C@@H](C)CO)S(=O)(=O)c1ccc(Cl)cc1`, the cytotoxicity call is “inactive”.

On to `C[C@@H]1CN([C@@H](C)CO)C(=O)c2cc(NC(=O)Nc3ccc4c(c3)OCO4)ccc2O[C@H]1CN(C)C(=O)Nc1cccc2ccccc12`, for which the cytotoxicity call was “inactive”.

In the case of `CCOC(=O)Cc1c(C)[nH]c(=O)[nH]c1=O`, the cytotoxicity call is “inactive”.

With `C[C@H]1CCCCO[C@H](CN(C)C(=O)Nc2ccc(C(F)(F)F)cc2)[C@@H](C)CN([C@@H](C)CO)C(=O)c2cc(NS(=O)(=O)c3ccc(F)cc3)ccc2O1`, the cytotoxicity call is “active”.

For `Cc1cn([C@H]2O[C@@H](CO)[C@H](O)[C@H]2F)c(=O)[nH]c1=O`, the cytotoxicity call is “inactive”.

Regarding `Cc1ccc(S(=O)(=O)N(C)C[C@@H]2OCCCC[C@@H](C)Oc3ccc(NC(=O)CCC(F)(F)F)cc3C(=O)N([C@H](C)CO)C[C@H]2C)cc1`, the cytotoxicity call was “inactive”.

Consider `C[C@@H]1CCCCO[C@H](CN(C)C(=O)Cc2ccccc2)[C@@H](C)CN([C@H](C)CO)C(=O)c2cc(NC(=O)Nc3ccc(F)cc3)ccc2O1`, for which the cytotoxicity call was “inactive”.

Regarding `C=CCOC(=O)N(C)C[C@H]1OCCCC[C@H](C)Oc2ccc(NC(=O)Nc3ccccc3)cc2C(=O)N([C@@H](C)CO[Si](C)(C)C(C)(C)C)C[C@H]1C`, the cytotoxicity call was “active”.

For the molecule `COc1ccc(NC(=O)N(C)C[C@H]2OCCCC[C@@H](C)Oc3ccc(NC(=O)Nc4ccc(C(F)(F)F)cc4)cc3C(=O)N([C@H](C)CO)C[C@H]2C)cc1`, the cytotoxicity call was “active”.

As to `C[C@@H]1CN([C@H](C)CO)C(=O)c2cccc(NC(=O)Nc3ccc(C(F)(F)F)cc3)c2O[C@@H]1CN(C)C(=O)Nc1ccc(C(F)(F)F)cc1`, the cytotoxicity call was “inactive”.

For the molecule `CC(C)(C)OC(=O)C[C@@H]1CC=CC[C@H](CC(=O)N[C@@H](CO)Cc2ccccc2)C(=O)N2CCC[C@@H]2COC1=O`, the cytotoxicity call is “inactive”.

Turning to `C[C@@H]1CN([C@H](C)CO)C(=O)c2cc(NC(=O)NC3CCCCC3)ccc2O[C@@H]1CN(C)Cc1ccc(Oc2ccccc2)cc1`, the cytotoxicity call is “active”.

Take `Cc1ccc(S(=O)(=O)N(C)C[C@H]2Oc3ccc(N(C)C)cc3CC(=O)N([C@@H](C)CO)C[C@H]2C)cc1`: the cytotoxicity call was “inactive”.

`C[C@@H]1CN([C@@H](C)CO)C(=O)Cc2cc(NC(=O)Nc3ccc(C(F)(F)F)cc3)ccc2O[C@H]1CN(C)S(C)(=O)=O`: the cytotoxicity call is “inactive”.

Take `NC(=O)c1ncn([C@H]2O[C@@H](COP(=O)(O)O)[C@@H](O)[C@@H]2O)c1N`: the cytotoxicity call was “inactive”.

Take `Cc1ccc(S(=O)(=O)Nc2ccc3c(c2)CC(=O)N([C@@H](C)CO)C[C@@H](C)[C@H](CN(C)Cc2ccc(-c4ccccc4)cc2)O3)cc1`: the cytotoxicity call was “inactive”.

For `COc1ccc(S(=O)(=O)Nc2ccc3c(c2)C(=O)N([C@@H](C)CO)C[C@H](C)[C@@H](CN(C)S(=O)(=O)c2ccccc2)O3)cc1`, the cytotoxicity call is “inactive”.

Regarding `C=CCOC(=O)[C@@H]1[C@H]2C(=O)O[C@H](c3ccccc3)[C@H](c3ccccc3)N2[C@H](c2ccc(OCCOC(=O)[C@H]3C[C@H]4C(=O)N[C@@H](CC(C)C)C(=O)N4[C@H]3c3cccc(OCCO)c3)cc2)[C@@]12C(=O)Nc1ccccc12`, the cytotoxicity call is “inactive”.

Turning to `C[C@H](CO)N1C[C@H](C)[C@H](CN(C)S(C)(=O)=O)Oc2ccc(NC(=O)Nc3ccc(C(F)(F)F)cc3)cc2CC1=O`, the cytotoxicity call was “inactive”.

As for `O=C(C[C@@H]1C=C[C@H](NS(=O)(=O)c2ccccc2F)[C@@H](CO)O1)NCCCN1CCOCC1`, the cytotoxicity call was “inactive”.
